Source: PubChem BioAssay
USP1-UAF1 inh – USP1/UAF1 (human) deubiquitinase inhibition; O94782; recombinant USP1/UAF1, Ub-Rhodamine cleavage fluorescence; Potency, µM (doses to about 57.1 µM), usual class: inhibitors; 390,000 compounds, 0.23% hits; AID 743255; note: nearly all actives have a fitted effect of over 60% in size
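USP1/UAF1 complex at 1 nM was preincubated with compound for 15 min at room temperature, then Ub-Rho substrate (150nM final) was added. Fluorescence (480/540 nm) was read kinetically, 6 reads every 60 seconds.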
GCN5L2 inh – inhibitors of human GCN5L2 histone acetyltransferase. GCN5L2 HAT assay, ThioGlo1 CoA-SH fluorescence. Q92830. Potency, µM (doses to about 58.9 µM), most hits filed as inhibitors. 390,000 compounds, 0.21% hits
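ThioGlo1-coupled HAT assay: 20nM GCN5L2, 70uM acetyl-CoA, 75uM H3(1-25) peptide, pH 7.5. Fluorescence read at 340/540nm at start and after 20 min at room temperature.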
TSG101-PTAP inh – blocks PTAP/TSG101 interaction to inhibit HIV-1 budding; Potency, µM (series often up to 115 µM), most hits filed as inhibitors; 340,000 tested, under 10 active; AID 493005; Fluorescence polarization, FITC-PTAP peptide / Tsg101 binding; active = well fitted inhibition curve with a large enough effect in the main read-out, with a control signal flat, not every such curve was filed as active; inconclusive = small, poorly fitted or top-dose-only effect, or effect the other way, or a change in a side signal; inactive = no such curve, though single readings can be large or run the other way
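Compounds were pin-transferred onto Tsg101 binding domain (10 uM final) in HEPES pH 7.5 buffer, then FITC-PTAP peptide was added at 50 nM final. After 20 min at RT, polarization reported peptide displacement across a qHTS concentration series.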
PLK1 PBD block – inhibitors of human PLK1 polo-box domain binding; Plk1 PBD binding of FITC phosphopeptide, fluorescence polarization; Potency, µM, hits mostly inhibitors; AID 720504; 360,000 compounds, 2.8% hits; note: series mostly up to about 57 µM; nearly all actives have a fitted effect of over 65% in size
VDR inh – vitamin D3 receptor (human) inhibition | P11473 | VDR-SRC2-3 peptide fluorescence polarization, 2 h | Potency, µM, actives largely listed as inhibitors | 400,000 compounds, 0.93% hits | AID 504847
Target sequence (P11473 whole entry, looked up): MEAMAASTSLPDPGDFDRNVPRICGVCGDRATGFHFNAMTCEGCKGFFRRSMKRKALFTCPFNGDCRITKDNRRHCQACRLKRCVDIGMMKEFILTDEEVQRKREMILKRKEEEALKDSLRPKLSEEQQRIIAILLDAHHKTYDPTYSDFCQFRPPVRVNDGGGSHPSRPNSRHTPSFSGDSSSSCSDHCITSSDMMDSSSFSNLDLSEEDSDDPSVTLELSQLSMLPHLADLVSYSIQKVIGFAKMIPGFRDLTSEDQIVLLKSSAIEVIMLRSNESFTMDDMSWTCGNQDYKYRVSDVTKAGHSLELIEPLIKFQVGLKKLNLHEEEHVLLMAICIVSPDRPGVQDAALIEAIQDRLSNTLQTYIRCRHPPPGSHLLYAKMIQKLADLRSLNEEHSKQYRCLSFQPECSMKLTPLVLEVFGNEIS
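Signal is fluorescence polarization, reporting how far test compounds block the interaction of VDR with the SRC2-3 coregulator peptide after a 2 h room-temperature incubation.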
TbPYK confirm – Trypanosoma brucei pyruvate kinase inhibition, cherry-pick confirmation; shares compounds with PLK1 PBD block; recombinant TbPYK, Kinase-Glo ATP luminescence; Potency, µM (series often up to 76.9 µM), most hits filed as inhibitors; 890 compounds, 67% hits; AID 720569; note: nearly all actives have a fitted effect of over 70% in size
TbPYK ADP-Glo – TbPYK inhibition, orthogonal confirmation; Potency, µM (highest dose often 76.9 µM), usual class: inhibitors; recombinant TbPYK, ADP-Glo luminescence, 60 min; AID 720584; shares compounds with PLK1 PBD block; 890 compounds, 62% hits; note: nearly all actives have a fitted effect of over 75% in size
Large screens that a line does not name were inactive (follow-up assays come after a bar, where shown). Sampled rows, rich in hits. Any-hit rate of the full collection: about 3%. Unless noted, calls come from the whole dose curve; as a rule, active = well fitted curve in the direction sought with a large enough effect; inconclusive = small, poorly fitted or top-dose-only effect, or another doubt; inactive = no such curve, though single readings can be large; an effect the other way counts as inactive or inconclusive.

CC1=C(O)C(=O)[C@H]2O[C@@H]2C1=O	VDR inh inconclusive (no result: USP1-UAF1 inh, TSG101-PTAP inh, PLK1 PBD block)
Cc1ccc([C@H]2C[C@H](n3cc(C4CC4)nn3)[C@@H](O)CN2Cc2cccs2)cc1	USP1-UAF1 inh inconclusive (no result: GCN5L2 inh, TSG101-PTAP inh, VDR inh)
COc1cc(/C=C2\C(=O)NC(=O)N(c3ccccc3)C2=O)cc(OC)c1OC	PLK1 PBD block 13.4µM, VDR inh inconclusive | TbPYK confirm inconclusive | TbPYK ADP-Glo inconclusive
CCCC(C)C1(CC)C(=O)NC(=S)NC1=O (configuration not stated)	GCN5L2 inh inconclusive (no result: USP1-UAF1 inh, TSG101-PTAP inh, PLK1 PBD block)
CCCCCC[C@H]1C(=O)O[C@H](C)[C@H](NC(=O)c2cccc(NC=O)c2O)C(=O)O[C@@H](C)[C@H]1OC(=O)CC(C)C	GCN5L2 inh inconclusive (no result: USP1-UAF1 inh, TSG101-PTAP inh, PLK1 PBD block)
COc1ccc(C[C@@H]2c3cc(O)c(OC)cc3CCN2C)cc1O	none (no result: TSG101-PTAP inh)
CCOc1ccccc1N1C(=O)NC(=O)/C(=C/c2ccc3c4c(cccc24)CC3)C1=O	USP1-UAF1 inh inconclusive, PLK1 PBD block 6.7µM, VDR inh inconclusive | TbPYK confirm inconclusive | TbPYK ADP-Glo inconclusive
COc1ccc(/C=C/c2nc(-c3ccccc3O)n(-c3ccccc3)n2)cc1OC	USP1-UAF1 inh inconclusive (no result: TSG101-PTAP inh, PLK1 PBD block)
CN1C(=O)C(=Cc2ccccc2Oc2ccc(Cl)c(F)c2)C(=O)N(C)C1=O	USP1-UAF1 inh inconclusive, PLK1 PBD block 4.23µM, VDR inh 28.2µM | TbPYK confirm inconclusive | TbPYK ADP-Glo inactive
COc1ccc(CN2C(=O)NC(=O)/C(=C/c3cc(OC)c(OC)c(OC)c3)C2=O)cc1	PLK1 PBD block 11.9µM, VDR inh inconclusive | TbPYK confirm inconclusive | TbPYK ADP-Glo inactive
COc1ccc(-c2nc(CSCC(=O)N3CCC4(CC3)OCCO4)c(C)o2)cc1OC	none
O=c1[nH]c(O)c(/C=C2\C=NN=C2c2ccccc2)c(=O)[nH]1	PLK1 PBD block 3.55µM, VDR inh inconclusive | TbPYK confirm 11.2µM | TbPYK ADP-Glo 31.6µM
CCC(C)C(=O)OC1C(O)C2C(CN3CC(C)CCC3[C@]2(C)O)C2C[C@]34O[C@@]5(O)C(OC(=O)C(C)(O)CC)CCC3(C)C5C(OC(C)=O)C(OC(C)=O)C4[C@@]21O (some centres not stated)	none (no result: USP1-UAF1 inh, TSG101-PTAP inh, PLK1 PBD block)
CCOC(=O)CSCCOc1ccc(C=C2C(=O)NC(=O)NC2=O)cc1OC	PLK1 PBD block 8.44µM, VDR inh inconclusive | TbPYK confirm 15.8µM | TbPYK ADP-Glo inconclusive
CCN(CC)C(=O)c1ccc2c(c1)C1C=CCC1C(C(=O)O)N2 (configuration not stated)	USP1-UAF1 inh 25.1µM, TSG101-PTAP inh inconclusive, PLK1 PBD block 7.52µM, VDR inh inconclusive | TbPYK confirm 3.98µM | TbPYK ADP-Glo inconclusive
N#Cc1ccc(CN2CC[C@@]3(CCCNC3)C2)cc1	none (no result: USP1-UAF1 inh, TSG101-PTAP inh, PLK1 PBD block)
COc1cc(/C=C2/C(=O)NC(=O)N(c3ccc(C)cc3)C2=O)cc(OC)c1OC	PLK1 PBD block 11.9µM, VDR inh inconclusive | TbPYK confirm inconclusive | TbPYK ADP-Glo inconclusive
Cc1cc(C=C2C(=O)N(C)C(=S)N(C)C2=O)c(C)n1-c1cccnc1	PLK1 PBD block 2.12µM, VDR inh inconclusive | TbPYK confirm inconclusive | TbPYK ADP-Glo inconclusive
COC1CC(C)C(OC)c2cc(O)cc(c2O)NC(=O)C(C)=CC=CC(C)C(OC(N)=O)C(C)=CC(C)C1OC (configuration not stated)	PLK1 PBD block 18.9µM, VDR inh inconclusive (no result: GCN5L2 inh) | TbPYK confirm inconclusive | TbPYK ADP-Glo 12.6µM
COc1ccc(CN2C(=O)NC(=O)/C(=C/c3ccc(OC)c(OC)c3OC)C2=O)cc1	PLK1 PBD block 8.44µM, VDR inh inconclusive | TbPYK confirm 28.2µM | TbPYK ADP-Glo inconclusive
Cc1ccc(N2C(=O)NC(=O)/C(=C/c3ccoc3)C2=O)cc1	USP1-UAF1 inh inconclusive, PLK1 PBD block 2.67µM | TbPYK confirm inconclusive | TbPYK ADP-Glo inactive
C[C@@H](C(=O)O)c1ccc(C(=O)c2cccs2)cc1	none (no result: USP1-UAF1 inh, TSG101-PTAP inh, PLK1 PBD block)
CCCc1nn(C)c2c1C(c1ccncc1)C(C#N)=C(N)O2 (configuration not stated)	PLK1 PBD block inconclusive
COc1ccc(OC)c(N2C(=O)NC(=O)/C(=C\c3ccc([N+](=O)[O-])s3)C2=O)c1	USP1-UAF1 inh inconclusive, GCN5L2 inh inconclusive, PLK1 PBD block 2.67µM, VDR inh inconclusive | TbPYK confirm 2.82µM | TbPYK ADP-Glo inconclusive
COC(=O)C1=C(C(=O)OC)C2OC1c1cc3ccccc3cc12	PLK1 PBD block 2.99µM, VDR inh 8.91µM (no result: GCN5L2 inh) | TbPYK confirm 10µM | TbPYK ADP-Glo 12.6µM
CN1C(=O)C(=Cc2cc([N+](=O)[O-])ccc2N2CCCCC2)C(=O)N(C)C1=O	none
